Results filed as inconclusive are left out. The source made the active and inactive calls. Calls follow the shape of the dose curve; as a rule, active = well fitted inhibition curve with a large enough effect; inconclusive = small, poorly fitted or top-dose-only effect; inactive = flat fitted curve, though single readings scatter.
biological target: Aldehyde dehydrogenase, mitochondrial (Homo sapiens) (UniProt P05091); assay: qHTS for Inhibitors of the Aldehyde Dehydrogenase Family (ALDH2) Primary screen (AID 2061308); conditions: ALDH2 enzyme inhibition qHTS, 1536-well; series mostly up to 56 µM; activity change, negative = inhibition: at the top concentration;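 also: plate controls were vehicle for no effect and reference inhibitor for full effect; nearly all actives have a fitted effect of over 55% in size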

Row | SMILES | activity change, negative = inhibition
1 | CNc1nc(Cc2ccccc2)nc2c1CCNC[C@@H]2C | 8.04% (inactive)
2 | COc1c(O)cc2c(c1O)[C@@H]1O[C@H](CO)[C@@H](O)[C@H](O)[C@H]1OC2=O | -3.24% (inactive)
3 | O=S(=O)(c1ccc(S(=O)(=O)n2cnc3ccccc32)cc1)N1CCCCCC1 | 2.22% [at 28 µM] (inactive)
4 | COC(=O)[C@H](O)[C@H]1C(C)(C)[C@H](OC(=O)C(C)C)[C@@]2(O)C(=O)[C@]1(C)C1CC[C@]3(C)C(CC(=O)O[C@H]3c3ccoc3)[C@]13O[C@@H]32 (stereo not given in full) | -16.6% [at 16.9 µM] (inactive)
5 | COc1cc(CCO)ccc1O[C@@H]1O[C@H](CO)[C@@H](O)[C@H](O)[C@H]1O | -1.91% (inactive)
6 | COc1c2c(c(C)c3c1C(=O)OC3)OC1(C)CC(O)C(C(C)(C)O)C(C)(CCC(=O)O)C1C2 (stereo not given) | -10.4% [at 28 µM] (inactive)
7 | CC(CCC1C(C(=O)O)=CC(=O)CC1(C)C)O[C@@H]1O[C@H](CO)[C@@H](O)[C@H](O)[C@H]1O (stereo not given in full) | 8.61% (inactive)
8 | CC(=O)OC1CC2(C)C(CCC(C)C23Cc2c(O)cc(CO)c(C=O)c2O3)C(C)(C)C1O (stereo not given) | -6.32% [at 28 µM] (inactive)
9 | C=CC1(C)CC(OC(=O)/C(C)=C\COC(C)=O)C(C(=C)C(=O)O)C(O)C1C(=C)CO (stereo not given) | -11.3% [at 28 µM] (inactive)
10 | C[C@@H]1O[C@@H](O[C@H]2[C@@H](OC(=O)[C@]34CCC(C)(C)CC3C3=CCC5[C@@]6(C)C[C@H](O)[C@H](O[C@@H]7O[C@H](C(=O)O)[C@@H](O)[C@H](O)[C@H]7O)[C@@](C)(C(=O)O)C6CC[C@@]5(C)[C@]3(C)CC4)OC[C@H](O)[C@@H]2O)[C@H](O)[C@H](O)[C@H]1O[C@@H]1OC[C@@H](O)[C@H](O)[C@H]1O (stereo not given in full) | -0.797% [at 16.9 µM] (inactive)
